Source: the supplement of paper PMC9694430

Legend:
Test in all cases: thermal shift delta Tm vs DMSO control; higher = stronger stabilization (binding)
Settings in all cases: 12.5 µM; protein concentration 2 µM
LOC_OS01G01410-cb001 = tested on: LOC_OS01G01410-cb001
Method in brief: (§1)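 Purified, E. coli-expressed rice kinase domain constructs were tested by differential scanning fluorimetry in 96-well plates: 19.5 μl of 2 μM kinase in 100 mM potassium phosphate pH 7.5, 150 mM NaCl, 10% glycerol, 5 × SYPRO Orange, plus compound in DMSO. Fluorescence was read from 25°C to 95°C at 0.05°C/s. Melting temperatures came from Boltzmann fits, and the shift is the triplicate mean relative to protein with DMSO alone.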

LOC_OS01G02750-cb003 = tested on: LOC_OS01G02750-cb003
Method in brief: as §1

LOC_OS01G10900-cb004 = tested on: LOC_OS01G10900-cb004
Method in brief: as §1

LOC_OS01G13800-cb001 = tested on: LOC_OS01G13800-cb001
Method in brief: as §1

LOC_OS01G14860-cb001 = tested on: LOC_OS01G14860-cb001
Method in brief: as §1

LOC_OS01G21960-cb002 = tested on: LOC_OS01G21960-cb002
Method in brief: as §1

LOC_OS01G39600-cb002 = tested on: LOC_OS01G39600-cb002
Method in brief: as §1

LOC_OS01G48390-cb002 = tested on: LOC_OS01G48390-cb002
Method in brief: as §1

LOC_OS01G51400-cb002 = tested on: LOC_OS01G51400-cb002
Method in brief: as §1

LOC_OS01G52050-cb004 = tested on: T1, LOC_OS01G52050-cb004
T1 sequence (whole entry): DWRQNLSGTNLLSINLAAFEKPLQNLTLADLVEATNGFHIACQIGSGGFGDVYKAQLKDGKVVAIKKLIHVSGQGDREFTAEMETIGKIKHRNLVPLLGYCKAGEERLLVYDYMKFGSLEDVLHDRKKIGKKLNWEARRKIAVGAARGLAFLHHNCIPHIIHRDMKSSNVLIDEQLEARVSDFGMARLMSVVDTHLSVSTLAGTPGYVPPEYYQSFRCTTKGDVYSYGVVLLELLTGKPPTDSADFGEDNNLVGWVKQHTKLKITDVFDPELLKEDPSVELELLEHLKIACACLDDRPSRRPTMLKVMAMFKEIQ
Method in brief: as §1

LOC_OS01G57100-cb003 = tested on: LOC_OS01G57100-cb003
Method in brief: as §1

LOC_OS01G60330-cb001 = tested on: LOC_OS01G60330-cb001
Method in brief: as §1

LOC_OS01G60700-cb002 = tested on: LOC_OS01G60700-cb002
Method in brief: as §1

LOC_OS01G63280-cb003 = tested on: LOC_OS01G63280-cb003
Method in brief: as §1

LOC_OS01G67340-cb003 = tested on: LOC_OS01G67340-cb003
Method in brief: as §1

LOC_OS01G70970-cb002 = tested on: LOC_OS01G70970-cb002
Method in brief: as §1

LOC_OS02G07810-cb001 = tested on: LOC_OS02G07810-cb001
Method in brief: as §1

LOC_OS02G08530-cb003 = tested on: LOC_OS02G08530-cb003
Method in brief: as §1

LOC_OS02G14120-cb001 = tested on: LOC_OS02G14120-cb001
Method in brief: as §1

LOC_OS02G17970-cb001 = tested on: LOC_OS02G17970-cb001
Method in brief: as §1

Compound | thermal shift delta Tm (LOC_OS01G01410-cb001) [°C] | thermal shift delta Tm (LOC_OS01G02750-cb003) [°C] | thermal shift delta Tm (LOC_OS01G10900-cb004) [°C] | thermal shift delta Tm (LOC_OS01G13800-cb001) [°C] | thermal shift delta Tm (LOC_OS01G14860-cb001) [°C] | thermal shift delta Tm (LOC_OS01G21960-cb002) [°C] | thermal shift delta Tm (LOC_OS01G39600-cb002) [°C] | thermal shift delta Tm (LOC_OS01G48390-cb002) [°C] | thermal shift delta Tm (LOC_OS01G51400-cb002) [°C] | thermal shift delta Tm (LOC_OS01G52050-cb004) [°C] | thermal shift delta Tm (LOC_OS01G57100-cb003) [°C] | thermal shift delta Tm (LOC_OS01G60330-cb001) [°C] | thermal shift delta Tm (LOC_OS01G60700-cb002) [°C] | thermal shift delta Tm (LOC_OS01G63280-cb003) [°C] | thermal shift delta Tm (LOC_OS01G67340-cb003) [°C] | thermal shift delta Tm (LOC_OS01G70970-cb002) [°C] | thermal shift delta Tm (LOC_OS02G07810-cb001) [°C] | thermal shift delta Tm (LOC_OS02G08530-cb003) [°C] | thermal shift delta Tm (LOC_OS02G14120-cb001) [°C] | thermal shift delta Tm (LOC_OS02G17970-cb001) [°C]
COc1ccc(Cl)cc1NC(=O)Nc1cc(C)nc2ccccc12 | 0.77 | 3.02 | 0.18 | 0.68 | 0.5 | 1.37 | -1.53 | 5.48 | 1.15 | 1.3 | 1.28 | 1.01 | 0.92 | 0.87 | 0.83 | 0.66 | 1.12 | 0.89 | 0.14 | 0.65
Cc1cc(Nc2cc(Cl)nc(Oc3ccc([N+](=O)[O-])cc3)n2)n[nH]1 [Autophinib] | 2.53 | 3.49 | 2.92 | -0.1 | 7.77 | 1.42 | 1.82 | 4.13 | 0.51 | 5.57 | 1.52 | 0.66 | -0.44 | 0.94 | 0.51 | 1.07 | -0.12 | 0.84 | 0.42 | 0.46
O=C(c1cccc(Cl)c1F)N1CCN(Cc2cccc(Nc3nccs3)n2)CC1 | 0.64 | 0.86 | 0.24 | -0.45 | 4.28 | 0.14 | 2.61 | 1.3 | 0.25 | 4.36 | 1.37 | 0.61 | 1.32 | 0.37 | 0.2 | 0.46 | 1.01 | 2.51 | 9.07 | -0.27
COc1ccc(-c2cc3nccn3c(Nc3ncccc3C(N)=O)n2)cc1OC | 1.05 | 1.45 | 1.83 | 0.09 | 6.47 | 2.98 | 0.18 | 1.07 | 0.17 | 2.44 | 0.13 | 1.34 | 1.05 | 1.03 | 0.74 | 0.22 | 0.81 | 3.01 | 3.03 | 0.79
CCN1CCN(Cc2ccc(-c3cc4c(N[C@H](C)c5ccccc5)ncnc4[nH]3)cc2)CC1 | 3.01 | 0.66 | 3.11 | 0.28 | 0.24 | 0.28 | 2.27 | 0.54 | 0.24 | 0.44 | 0.7 | 1.5 | 0.28 | 0.52 | -0.08 | 0.5 | 1.12 | 0.67 | 3.81 | 0.8
